The text below walks through data of PubChem BioAssay (Tox21).

The nature of assay [1]: Nuclear factor erythroid 2-related factor 2/antioxidant responsive element (Nrf2/ARE) small molecule agonists: qHTS cell viability counter screen in human keratinocytes (AID 1919968; active = well fitted curve in the direction sought with a large enough effect in the repeat runs; an effect the other way counts as inactive or inconclusive; note: nearly all actives have a fitted effect of over 55% in size). In outline:
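CellTiter-Fluor fluorescence, read 1 h after reagent, gave viability in the same wells as the ARE-luciferase assay. KeratinoSens cells (1,500/well) had 23 h compound exposure at 37 C/5% CO2 following 5 h plating.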
Background: In qHTS, concentration-response curves come from the screen itself.

Assay [2] can be described thus: Nuclear factor erythroid 2-related factor 2/antioxidant responsive element (Nrf2/ARE) small molecule agonists: luciferase reporter gene qHTS assay in human keratinocytes (AID 1919969; note: nearly all actives have a fitted effect of over 35% in size; note: potency is the fitted concentration of half-maximal effect). (In a reporter assay the amount or activity of a reporter protein is the signal.)
In assay [3] the target is Gonadotropin-releasing hormone receptor (Homo sapiens) (UniProt P30968). The assay can be described thus: Human gonadotropin-releasing hormone receptor (GnRHR) small molecule agonists, calcium flux assay in GnRHR-HEK293 cells (AID 1920063). Note: nearly all actives have a fitted effect of over 35% in size. Summed up: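 Agonist mode: compounds at 15 concentrations, in triplicate, went onto calcium dye-loaded GnRHR-HEK293 cells. Intracellular calcium was then followed as 480/540 nm fluorescence at 1 s intervals over 3 min.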
In general terms: Calcium flux is commonly read through the fluorescence of an indicator in the cells.

In assay [4] the target is KiSS-1 receptor (Homo sapiens) (UniProt Q969F8). The assay can be described thus: Human kisspeptin (KISS1R) small molecule agonists, calcium flux assay in KISS1R-HEK293 cells (AID 1920064; active = well fitted curve in the direction sought with a large enough effect in the repeat runs; an effect the other way counts as inactive or inconclusive). Summed up: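 Agonist mode: intracellular calcium rise tracked at 1 s intervals over 3 min (480/540 nm) immediately after compound addition to dye-loaded KISS1R-HEK293 stable cells. Each compound tested at 15 concentrations in triplicate.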

Assay [5] can be described thus: G protein-coupled receptor (GPCR) small molecule agonists, calcium flux assay: HEK293 wild type cell line counter screen (AID 1920065). Summed up: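 Calcium flux counter screen: compound added in agonist mode at 15 concentrations in triplicate to dye-loaded parental HEK293 cells. Fluorescence (480/540) read kinetically for 3 min; ATP served as positive control.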

The nature of assay [6]: p53 small molecule agonists, cell-based qHTS assay with rat liver microsomes (AID 1963578). In outline: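 Quantitative HTS of the Tox21 10K library: p53RE-bla cells, rat liver microsomes plus NADPH at 0.5 mg/mL final each, 16 h at 37 C, beta-lactamase fluorescence detection.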
Assay [7] can be described thus: p53 small molecule agonists, cell-based qHTS assay with rat liver microsomes: qHTS cell viability counter screen (AID 1963580). Note: nearly all actives have a fitted effect of over 45% in size. In outline: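 After the beta-lactamase ratio was read, CellTiter-Glo was added to the same wells and luminescence measured at 30 min; cells had been treated 16 h at 37 C with compounds, rat liver microsomes and NADPH (0.5 mg/mL final each).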

Assay [8] is described as follows: p53 small molecule agonists, cell-based qHTS assay: qHTS cell viability counter screen (AID 1963581). Note: nearly all actives have a fitted effect of over 45% in size. In outline:
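Counter screen read by CellTiter-Glo luminescence (ATP content, 30 min at room temperature), run in the same wells as the beta-lactamase reporter read. HCT-116 p53RE-bla cells saw compounds for 16 h at 37 C.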

Assay [9] is described as follows: p53 small molecule agonists, cell-based qHTS assay (AID 1963582; active = well fitted activation curve with a large enough effect in the signal ratio in the repeat runs, not every such curve was filed as active; the % refers to the signal ratio). Summed up:
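Read-out is beta-lactamase FRET fluorescence after 2 h at room temperature with LiveBLAzer B/G substrate. p53 response element-bla cells were treated 16 h at 37 C with compounds in DMSO, added 5 h after seeding.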

The target of assay [10] is 5-hydroxytryptamine receptor 2A (Homo sapiens) (UniProt P28223). The assay can be described thus: 5-hydroxytryptamine receptor 2A (HTR2A) small molecule antagonists, cell-based qHTS assay (AID 1963586). Note: nearly all actives have a fitted effect of over 45% in size. In outline:
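CHO cells stably expressing human HTR2A were plated for 18 h at 37 C, then loaded with calcium dye for 1 h. Compounds were preincubated 5 min at room temperature before DOI (4 nM solution) was added. Kinetic fluorescence was read for 3 min.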

Assay [11] shares this target. The assay can be described thus: 5-hydroxytryptamine receptor 2A (HTR2A) small molecule agonists, cell-based qHTS assay (AID 1963587). Note: nearly all actives have a fitted effect of over 30% in size. In outline: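 CHO cells stably expressing human HTR2A, plated 18 h, loaded with calcium dye 1 h at 37 C. Agonist mode: compounds added and intracellular calcium fluorescence recorded kinetically for 2 min at 1 sec intervals.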
For assay [12], the target named is Muscarinic acetylcholine receptor M1 (Homo sapiens) (UniProt P11229). The assay can be described thus: Cholinergic receptor muscarinic 1 (CHRM1) small molecule antagonists, cell-based qHTS assay (AID 1963588). Note: nearly all actives have a fitted effect of over 40% in size. In outline: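 Compounds were tested at 15 concentrations in three independent runs. Dye-loaded CHRM1-CHO cells were exposed 5 min at room temperature before stimulation by acetylcholine added at 50nM. Intracellular calcium was read kinetically on FDSS for 3 min.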

The target is the same in assay [13]. The assay can be described thus: Cholinergic receptor muscarinic 1 (CHRM1) small molecule agonists, cell-based qHTS assay (AID 1963589). Note: nearly all actives have a fitted effect of over 35% in size. Summed up: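 Agonist-mode calcium-flux screen: compounds at 15 concentrations, three independent runs, were pin-transferred onto dye-loaded human CHRM1-CHO cells. Fluorescence was then recorded kinetically every second over minutes.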

Assay [14] is described as follows: cAMP Responsive Elements (CRE) small molecule agonists, cell-based qHTS assay (AID 1963590). Summed up: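 Agonist mode: compound added to CRE-bla HEK 293T cells (2,000/well, 18 h after plating) for 3 h at 37 C/5% CO2. Reporter activity detected via FRET beta-lactamase substrate, 2 h room-temperature loading.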
Assay [15] is described as follows: cAMP Responsive Elements (CRE) small molecule antagonists, cell-based qHTS assay (AID 1963591; active = well fitted inhibition curve with a large enough effect in the signal ratio in the repeat runs, not every such curve was filed as active; the % refers to the signal ratio). Summed up:
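Antagonist mode: compounds are added alongside the adenylyl cyclase activator NKH477 (0.25 uM final) to CRE-bla HEK293T cells for 3 h. LiveBLAzer FRET substrate, 2 h at room temperature, reports bla expression.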

The target in assay [16] is Beta-2 adrenergic receptor (Homo sapiens) (UniProt P07550). The assay can be described thus: Adrenergic beta2 receptor (ADRB2) small molecule antagonists, cell-based qHTS assay (AID 1963592). Note: series mostly up to about 92 µM; nearly all actives have a fitted effect of over 50% in size. In outline:
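Assay format: CHO-ADRB2 cells, 18-20hr seeding at 37C/5% CO2, then compound plus 1nM isoproterenol agonist mix for 0.5hr RT. Homogeneous time-resolved fluorescence cAMP detection after 1hr, expressed as 665/615 nm ratio.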

Assay [17] has the same target. The assay can be described thus: Adrenergic beta2 receptor (ADRB2) small molecule agonists, cell-based qHTS assay (AID 1963593).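 Note: CHO cells stably overexpressing human ADRB2.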 Summed up: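 CHO cells stably over-expressing ADRB2 were plated overnight at 37C, then dosed with compounds plus a stimulation mix containing 100uM IBMX and 25uM Ro-20-1724 for 0.5hr at room temperature. cAMP was measured by HTRF competition, 1hr.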

For assay [18], the target named is D(2) dopamine receptor (Homo sapiens) (UniProt P14416). The assay can be described thus: Dopamine D2 receptor (DRD2) small molecule agonists, cell-based qHTS assay (AID 1963594). Note: nearly all actives have a fitted effect of over 35% in size. In outline: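 HEK293 cells stably expressing human DRD2, pre-treated with PDE inhibitor Ro20-1724 (0.1 mM final) and compound 10 min at room temperature, then stimulated with NKH477 (200nM […]) for 30 min. cAMP read by HTRF (665/620 nm).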

The target is the same in assay [19]. The assay can be described thus: Dopamine D2 receptor (DRD2) small molecule antagonists, cell-based qHTS assay (AID 1963595; active = well fitted inhibition curve with a large enough effect in the signal ratio in the repeat runs, with a control signal flat; the % refers to the signal ratio). Summed up: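 Stable D2 receptor HEK293 line, 24 h after seeding. Compound preincubated 10 min, then quinpirole (12 nM) with forskolin analogue NKH477 (200 nM), 30 min, room temperature. Detection by time-resolved FRET of cAMP.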
Assay [20] is described as follows: p53 small molecule agonists, cell-based qHTS assay with human liver microsomes: qHTS cell viability counter screen (AID 1963579). Note: nearly all actives have a fitted effect of over 45% in size. Summed up: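 Viability of p53RE-bla cells is measured as CellTiter-Glo luminescence following a 16 h, 37 C incubation with compound, liver microsomes from human donors and NADPH.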

Each structure is given as a SMILES string. Records with an inconclusive call do not appear. Calls of active or inactive are those of the source. Unless noted, calls come from the whole dose curve.

Chain of KiSS-1 receptor (Homo sapiens) (Q969F8 whole entry, looked up): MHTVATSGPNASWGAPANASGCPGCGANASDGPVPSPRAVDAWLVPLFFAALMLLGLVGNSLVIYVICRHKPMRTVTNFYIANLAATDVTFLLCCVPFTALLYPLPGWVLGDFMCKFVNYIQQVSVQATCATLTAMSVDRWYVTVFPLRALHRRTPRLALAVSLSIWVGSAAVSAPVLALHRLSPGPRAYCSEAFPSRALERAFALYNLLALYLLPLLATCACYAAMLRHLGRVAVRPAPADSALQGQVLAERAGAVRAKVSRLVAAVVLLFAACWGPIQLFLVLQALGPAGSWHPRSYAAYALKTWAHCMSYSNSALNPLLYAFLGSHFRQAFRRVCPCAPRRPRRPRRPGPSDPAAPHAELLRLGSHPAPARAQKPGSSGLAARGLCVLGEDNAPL
Chain of Gonadotropin-releasing hormone receptor (Homo sapiens) (P30968 whole entry, looked up): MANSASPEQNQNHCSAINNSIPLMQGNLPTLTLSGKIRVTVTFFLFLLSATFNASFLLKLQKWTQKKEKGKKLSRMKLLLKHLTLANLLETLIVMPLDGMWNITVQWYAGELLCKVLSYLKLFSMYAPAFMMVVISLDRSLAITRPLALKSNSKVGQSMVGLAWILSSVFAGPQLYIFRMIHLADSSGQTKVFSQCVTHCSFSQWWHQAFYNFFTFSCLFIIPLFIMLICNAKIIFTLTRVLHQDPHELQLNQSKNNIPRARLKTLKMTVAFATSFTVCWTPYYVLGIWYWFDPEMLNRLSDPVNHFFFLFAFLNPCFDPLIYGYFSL
Chain of D(2) dopamine receptor (Homo sapiens) (P14416 whole entry, looked up): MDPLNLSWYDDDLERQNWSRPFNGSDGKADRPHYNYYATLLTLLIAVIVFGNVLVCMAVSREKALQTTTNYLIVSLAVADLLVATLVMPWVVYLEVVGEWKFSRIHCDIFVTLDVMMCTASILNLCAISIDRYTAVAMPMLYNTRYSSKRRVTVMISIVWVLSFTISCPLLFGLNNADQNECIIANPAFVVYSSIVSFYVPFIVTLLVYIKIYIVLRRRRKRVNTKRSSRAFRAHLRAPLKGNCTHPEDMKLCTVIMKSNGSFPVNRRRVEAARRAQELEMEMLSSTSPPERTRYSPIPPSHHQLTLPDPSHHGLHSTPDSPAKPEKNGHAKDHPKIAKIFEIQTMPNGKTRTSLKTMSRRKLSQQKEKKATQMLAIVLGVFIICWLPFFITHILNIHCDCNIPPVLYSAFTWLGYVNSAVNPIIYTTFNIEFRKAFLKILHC
Chain of Beta-2 adrenergic receptor (Homo sapiens) (P07550 whole entry, looked up): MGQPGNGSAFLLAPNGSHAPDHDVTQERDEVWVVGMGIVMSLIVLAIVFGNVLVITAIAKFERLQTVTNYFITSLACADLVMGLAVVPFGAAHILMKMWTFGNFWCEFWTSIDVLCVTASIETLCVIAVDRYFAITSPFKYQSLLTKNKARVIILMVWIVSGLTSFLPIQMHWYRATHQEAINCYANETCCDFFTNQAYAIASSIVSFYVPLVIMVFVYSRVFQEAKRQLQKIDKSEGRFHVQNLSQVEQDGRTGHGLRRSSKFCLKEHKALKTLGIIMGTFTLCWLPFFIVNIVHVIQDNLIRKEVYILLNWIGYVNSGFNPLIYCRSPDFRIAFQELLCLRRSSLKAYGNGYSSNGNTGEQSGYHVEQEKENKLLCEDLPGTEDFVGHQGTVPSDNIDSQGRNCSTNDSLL
Chain of Muscarinic acetylcholine receptor M1 (Homo sapiens) (P11229 whole entry, looked up): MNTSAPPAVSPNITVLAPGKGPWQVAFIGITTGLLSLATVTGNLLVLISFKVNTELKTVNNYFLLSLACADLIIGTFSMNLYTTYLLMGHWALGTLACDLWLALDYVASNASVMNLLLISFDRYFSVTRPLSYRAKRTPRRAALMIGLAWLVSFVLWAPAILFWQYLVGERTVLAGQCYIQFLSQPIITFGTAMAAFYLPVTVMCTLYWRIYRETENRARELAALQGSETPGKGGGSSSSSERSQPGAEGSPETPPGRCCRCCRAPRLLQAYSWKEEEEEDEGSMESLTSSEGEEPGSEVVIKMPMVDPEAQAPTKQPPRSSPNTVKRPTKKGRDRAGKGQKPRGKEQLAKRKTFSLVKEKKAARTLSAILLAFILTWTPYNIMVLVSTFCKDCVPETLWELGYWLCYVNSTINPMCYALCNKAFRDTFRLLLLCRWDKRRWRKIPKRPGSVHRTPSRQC
Chain of 5-hydroxytryptamine receptor 2A (Homo sapiens) (P28223 whole entry, looked up): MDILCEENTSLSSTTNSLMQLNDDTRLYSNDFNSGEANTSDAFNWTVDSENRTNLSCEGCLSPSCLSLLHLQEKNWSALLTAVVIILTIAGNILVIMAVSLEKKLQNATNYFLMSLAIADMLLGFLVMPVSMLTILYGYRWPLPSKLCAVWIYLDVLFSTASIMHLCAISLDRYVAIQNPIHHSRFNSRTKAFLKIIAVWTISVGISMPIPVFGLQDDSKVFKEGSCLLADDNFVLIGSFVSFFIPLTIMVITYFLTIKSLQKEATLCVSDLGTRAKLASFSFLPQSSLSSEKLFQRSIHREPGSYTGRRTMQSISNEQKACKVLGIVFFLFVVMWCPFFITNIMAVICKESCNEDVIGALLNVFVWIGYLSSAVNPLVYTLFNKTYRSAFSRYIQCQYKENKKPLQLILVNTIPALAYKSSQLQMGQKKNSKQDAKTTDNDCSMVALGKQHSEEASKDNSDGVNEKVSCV

`CCCCCCOC(=O)CC`: the Potency entry in assay [1], in assay [2], in assay [3], in [4], in [5] and in assay [6] was “inactive” in each case. In addition, the Potency result in [7], in [8], in assay [9], in [10], in assay [11] and in assay [12] was “inactive” throughout. Further, the Potency entry in assay [13], in assay [14], in [15], in assay [16], in assay [17] and in assay [18] was “inactive” throughout. For the same compound, in [19], the Potency result was “inactive”.

`Cc1cccc(N)n1`: the Potency result in assay [1], in [2], in assay [3], in assay [4], in assay [5] and in assay [6] was “inactive” throughout. Moreover, the Potency result in [7], in assay [8], in [9], in assay [10], in assay [11] and in [12] was “inactive” throughout. The Potency result in assay [13], in assay [14], in assay [15], in assay [16], in [17] and in [18] was “inactive” each time. For the same compound, in [19], the Potency entry is “inactive”.

For `O=C1CC2CC1C1CCCC21` (configuration not stated), the Potency result in assay [1], in assay [2], in assay [3], in assay [4], in assay [5] and in assay [6] was “inactive” throughout. Besides, the Potency result in assay [20], in assay [8], in assay [10], in assay [11], in [12] and in assay [13] was “inactive” each time. The Potency result in assay [14], in assay [15], in assay [17], in assay [18] and in assay [19] was “inactive” each time.

As for `Cc1ccc(O)c([N+](=O)[O-])c1`, the Potency entry in assay [1], in [2], in assay [3], in assay [4], in [5] and in assay [6] was “inactive” in each case. In addition, the Potency result in [7], in assay [8], in assay [9], in assay [10], in assay [11] and in assay [12] was “inactive” each time. The Potency entry in assay [13], in [14], in assay [15], in assay [16], in [17] and in [18] was “inactive” throughout. Further, the Potency result in assay [19] was “inactive”.

Consider `Cc1occc1SSc1ccoc1C`, for which the Potency entry in [1], in [3], in assay [4], in [5], in assay [6] and in assay [7] was “inactive” throughout. For the same compound, the Potency result in assay [8], in assay [9], in assay [11], in [12], in assay [13] and in [14] was “inactive” each time. Besides, the Potency entry in assay [15], in assay [16] and in assay [18] was “inactive” throughout. In addition, in assay [2], the Potency is 61.1 µM (active).

As for `O=c1n(CCO)c(=O)n(CCO)c(=O)n1CCO`, the Potency result in assay [1], in [2], in assay [3], in assay [4], in assay [5] and in [6] was “inactive” throughout. In addition, the Potency result in assay [7], in assay [8], in assay [9], in assay [10], in [11] and in assay [12] was “inactive” in each case. Also, the Potency entry in assay [13], in assay [14], in assay [15], in assay [16], in [17] and in assay [18] was “inactive” throughout. Further, the Potency result in [19] is “inactive”.

As for `CCCCOC(=O)C(=O)OCCCC`, the Potency result in assay [1], in assay [2], in assay [3], in [4], in assay [5] and in [6] was “inactive” each time. The Potency entry in assay [7], in [8], in assay [9], in assay [11], in assay [12] and in assay [13] was “inactive” throughout. The Potency result in [14], in assay [15], in [16], in assay [17], in [18] and in assay [19] was “inactive” in each case.
